According to PubChem BioAssay (NCATS):
Records with an inconclusive call do not appear. Calls of active or inactive are those of the source. Unless noted, calls follow the shape of the dose curve; as a rule, active = well fitted curve in the direction sought with a large enough effect; inconclusive = small, poorly fitted or top-dose-only effect, or another doubt; inactive = no such curve, though single readings can be large; an effect the other way counts as inactive or inconclusive.

Experiments:
[1] = target: Cytochrome P450 1A2 (Homo sapiens) (UniProt P05177); assay: p450-cyp1a2 (AID 410; calls by dose curve)
Cytochrome P450 1A2 (Homo sapiens), sequence (P05177 whole entry, looked up): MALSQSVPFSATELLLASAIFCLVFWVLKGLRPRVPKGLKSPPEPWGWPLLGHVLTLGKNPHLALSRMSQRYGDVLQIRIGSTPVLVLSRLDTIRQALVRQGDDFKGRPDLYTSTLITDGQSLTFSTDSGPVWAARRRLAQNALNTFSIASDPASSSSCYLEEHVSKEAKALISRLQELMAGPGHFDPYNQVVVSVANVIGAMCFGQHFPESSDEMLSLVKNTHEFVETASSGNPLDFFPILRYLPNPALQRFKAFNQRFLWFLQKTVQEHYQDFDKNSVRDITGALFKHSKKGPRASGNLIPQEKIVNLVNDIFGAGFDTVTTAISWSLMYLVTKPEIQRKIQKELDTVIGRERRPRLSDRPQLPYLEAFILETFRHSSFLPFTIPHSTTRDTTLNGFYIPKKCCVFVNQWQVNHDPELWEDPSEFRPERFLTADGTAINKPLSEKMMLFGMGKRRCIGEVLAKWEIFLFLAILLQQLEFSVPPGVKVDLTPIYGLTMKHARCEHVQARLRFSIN
Method in brief: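 Luminescent demethylation readout: Luciferin-ME (100uM, equal to Km) turned over by 20nM CYP1A2 for 60 min at room temperature after NADPH regeneration addition, following 10 min compound preincubation. Normalization used 57 uM furafylline as full inhibition.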

[2] = target: Cytochrome P450 3A4 (Homo sapiens) (UniProt P08684); assay: qHTS Assay for Inhibitors and Substrates of Cytochrome P450 3A4 (AID 884)
Cytochrome P450 3A4 (Homo sapiens), sequence (P08684 whole entry, looked up): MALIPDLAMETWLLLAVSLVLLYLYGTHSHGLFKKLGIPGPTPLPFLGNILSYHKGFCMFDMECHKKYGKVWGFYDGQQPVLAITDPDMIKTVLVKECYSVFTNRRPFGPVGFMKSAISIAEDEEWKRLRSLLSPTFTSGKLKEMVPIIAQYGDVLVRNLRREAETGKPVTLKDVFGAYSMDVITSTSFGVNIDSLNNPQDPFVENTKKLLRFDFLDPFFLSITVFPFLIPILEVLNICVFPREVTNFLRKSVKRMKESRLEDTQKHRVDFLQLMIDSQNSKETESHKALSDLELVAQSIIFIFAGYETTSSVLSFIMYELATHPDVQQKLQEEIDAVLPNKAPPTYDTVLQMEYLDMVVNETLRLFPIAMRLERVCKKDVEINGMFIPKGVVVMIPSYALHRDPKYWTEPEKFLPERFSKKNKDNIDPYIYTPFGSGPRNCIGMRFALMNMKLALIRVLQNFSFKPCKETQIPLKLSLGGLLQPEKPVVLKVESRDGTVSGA
Method in brief: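 Luminescent readout of luciferin produced by CYP3A4 (20 nM) dealkylation of Luciferin-PPXE, 25 uM (its KM). NADPH-driven reaction ran 60 min at RT after 10 min compound preincubation; data scaled to 57 uM ketoconazole as 100% inhibition.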

[3] = target: Cytochrome P450 3A4 (Homo sapiens) (UniProt P08684); assay: qHTS Assay for Activators of Cytochrome P450 3A4 (AID 885)
Method in brief: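 Human CYP3A4 dealkylates Luciferin-PPXE to luciferin, which luciferase detection converts to light. Substrate was at its KM (25uM), buffer 200mM KPO4, reaction 60 min at RT.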

[4] = target: Cytochrome P450 2D6 (Homo sapiens) (UniProt P10635); assay: qHTS Assay for Inhibitors and Substrates of Cytochrome P450 2D6 (AID 891)
Cytochrome P450 2D6 (Homo sapiens), sequence (P10635 whole entry, looked up): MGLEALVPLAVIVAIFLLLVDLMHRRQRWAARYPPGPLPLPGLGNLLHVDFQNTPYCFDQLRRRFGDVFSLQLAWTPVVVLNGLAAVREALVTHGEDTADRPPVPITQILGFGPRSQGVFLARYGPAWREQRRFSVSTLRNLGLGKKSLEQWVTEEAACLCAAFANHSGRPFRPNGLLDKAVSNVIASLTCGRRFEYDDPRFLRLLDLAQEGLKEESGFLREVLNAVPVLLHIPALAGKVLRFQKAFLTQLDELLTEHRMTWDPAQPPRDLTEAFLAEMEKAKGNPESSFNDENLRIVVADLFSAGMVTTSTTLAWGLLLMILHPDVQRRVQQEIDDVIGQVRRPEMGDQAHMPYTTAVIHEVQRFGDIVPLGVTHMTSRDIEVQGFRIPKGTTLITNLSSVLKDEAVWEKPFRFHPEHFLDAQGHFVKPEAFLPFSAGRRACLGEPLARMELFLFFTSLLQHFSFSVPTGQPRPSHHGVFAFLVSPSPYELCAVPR
Method in brief: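 Luminescent read-out of luciferin formed by 5 nM human CYP2D6 demethylating 30 uM Luciferin-ME EGE (Km level) over 60 min at room temperature after NADPH regeneration addition. Data normalized to full inhibition by 1.43 uM quinidine.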

[5] = HEK-293 Cancer Cell Toxicity qHTS against the NCATS CANVASS Library (AID 1347355)
Method in brief: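 Toxicity was measured as CellTiter-Glo luminescence after 72 h exposure to an 11-point compound series. Compound was added to 1000 cells/well 4 h after seeding.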

[6] = SDT Cancer Cell Toxicity qHTS against the NCATS CANVASS Library (AID 1347365)
Method in brief: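 Cytotoxicity taken from CellTiterGlo ATP luminescence after 72 hr at 37C, 5% CO2. Canine glioma line SDT, 500 cells/well, treated at 11 concentrations; bortezomib dose series as control.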

[7] = G06 Cancer Cell Toxicity qHTS against the NCATS CANVASS Library (AID 1347368)
Method in brief: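 Viability measured by CellTiterGlo ATP luminescence after 72 hr at 37C, 5% CO2. Canine G06 glioma cells plated at 500/well. Compounds tested as 11-point qHTS titrations.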

[8] = MCF7 Cancer Cell Toxicity qHTS against the NCATS CANVASS Library (AID 1347369)
Method in brief: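 This 72 hr qHTS scored MCF7 viability by CellTiterGlo luminescence, with 500 cells/well; bortezomib titration ran as control.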

[9] = qHTS for Hypoxia signaling pathway (HIF-1) agonists against the NCATS CANVASS Library (AID 1347375)
Method in brief: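 Beta-lactamase reporter under HRE control in ME-180 cells; compounds (11-point qHTS series) added after 5 hrs plating, then 17 hrs at 37C. FRET substrate read after 2 hr; same-well CellTiter-Glo luminescence gave viability and normalization.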

[10] = DH5-alpha competent E. coli microbial cell viability qHTS against the NCATS CANVASS Library (AID 1347377); conditions: outcome: at 46.1 µM (top of the series)
Method in brief: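 Bacterial viability as ATP-dependent luminescence (BacTiter-Glo), read after overnight 37 °C exposure of DH5-alpha competent E. coli to compounds in 11-point titration.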

[11] = qHTS for Inflammasome Signaling Inhibitors: IL-1-beta AlphaLISA screen against the NCATS CANVASS Library (AID 1347379)
Method in brief: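 Secreted IL-1B from human THP-1 cells quantified by AlphaLISA 16 hr after compound addition (final up to 57.5 uM). A 1 hr compound pretreatment preceded inflammasome activation with 250 ng/mL LPS plus 1.25 mM ATP (final).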

[12] = qHTS for Antimalaria activity screened against the NCATS CANVASS Library (AID 1347380)
Method in brief: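 SYBR Green fluorescence at 485/535 nm was read 18 hr after lysis. This followed a 72 hr incubation at 37C in 5% O2, 5% CO2 of Dd2-infected erythrocytes (0.3% parasitemia, 2.5% final hematocrit) with compounds titrated over 11 concentrations.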

[13] = Secretion counterscreen for inhibitors of the SERCaMP assay screened against the NCATS CANVASS Library (AID 1347390)
Method in brief: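 Natural products are titrated in an 11-point series up to 77 uM onto SH-SY5Y-GLuc STOP cells for 20 h. Secreted reporter activity is measured as coelenterazine-driven luminescence, with Brefeldin A on each plate.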

[14] = SW1088 Cancer Cell Toxicity qHTS against the NCATS CANVASS Library (AID 1347350)
Method in brief: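 Per well, 1000 cells; exposure 72 h with compound at 11 final concentrations; readout CellTiter-Glo luminescence.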

[15] = qHTS for ATAD5 Antagonist screened against the NCATS CANVASS Library (AID 1347370)
Method in brief: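 Compounds (11-point) co-dosed with 10 µM 5-FUrd for 16 h at 37 °C onto HEK293T-ATAD5 luciferase reporter cells. Viability measured by CellTiter-Fluor fluorescence, then ATAD5 reporter signal by luminescence.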

[16] = qHTS for Activators of p53 Stress Response Pathway screened against the NCATS CANVASS Library (AID 1347388)
Method in brief: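 Beta-lactamase reporter driven by p53 response elements in HCT-116 cells, read as the 460 nm/530 nm emission ratio after CCF4 loading, following 16 h of exposure to an 11-point series. Cell viability was measured in the same wells by CellTiter-Glo luminescence.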

[17] = qHTS for inhibitors of ER calcium dysfunction: SERCaMP assay screened against the NCATS CANVASS Library (AID 1347393)
Method in brief: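 Thapsigargin-induced ER calcium depletion drives GLuc-SERCaMP secretion from SH-SY5Y cells; compounds given 16 h beforehand were scored by lowered coelenterazine luminescence after 4 h challenge.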

[18] = qHTS for inhibitors of Rabies Virus screened against the NCATS CANVASS Library (AID 1347402; calls by dose curve)
[19] = AP1 Signaling Pathway (AID 357; active = well fitted curve in either direction with a large enough effect, not every such curve was filed as active)
Method in brief: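 Cells are seeded overnight, exposed to compound titrations and an EC50 level of EGF for 5 hours at 37 °C, then loaded with CCF4 dye for 2.5 hours. Beta-lactamase activity under the AP-1 element is read as a blue/green ratio.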

[20] = NFAT Signaling Pathway (AID 444; active = well fitted curve in either direction with a large enough effect, not every such curve was filed as active); conditions: Jurkat NFAT-bla M1, carbachol, beta-lactamase ratio, 5 h; at 17.2 µM (top of the series)
Method in brief: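 Read-out: CCF4 FRET ratio (460 nm/530 nm) after 1 h RT dye loading, used for %activity and AC50 from titration series. Cells: Jurkat NFAT-β-lactamase/M1 line, treated with compound plus 1 uM carbachol for 5 h, 37 °C.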

Cc1c(C(=O)c2ccc3ccccc3c2)c2cccc3c2n1[C@H](CN1CCOCC1)CO3
active: Potency [2] 7.94 µM
inactive: Potency [1] | Potency [3]

Fc1ccc(C(OCCN2CCN(C/C=C\c3ccccc3)CC2)c2ccc(F)cc2)cc1
active: Potency [1] 31.6 µM | Potency [4] 7.94 µM
inactive: Potency [3]

CCCCC1(C2CCCC2)Cc2cc(OCCCC(=O)O)c(Cl)c(Cl)c2C1=O (centres undefined)
inactive: Potency [2]

C[C@@H]1CC[C@@H](c2ccoc2)N2C[C@@]3(CC[C@@H]12)CS[C@@]1(CC[C@H]2[C@H](C)CC[C@@H](c4ccoc4)N2[C@@H]1O)C3
active: Potency [5] 7.43 µM | Potency [6] 6.62 µM | Potency [7] 7.43 µM | Potency [8] 11.7 µM | Potency [9] 8.38 µM | Potency [11] 8.63 µM | Potency [12] 1.88 µM | Potency [13] 12.2 µM
inactive: outcome [10]

CC(=O)N[C@H]1CCN2CCC[C@H]12
inactive: Potency [14] | Potency [5] | Potency [6] | Potency [7] | Potency [8] | Potency [15] | Potency [9] | outcome [10] | Potency [11] | Potency [12] | Potency [16] | Potency [13] | Potency [17] | outcome [18]

CCCC[C@@H]1CC[C@H]2CCCC(CCC)N12 (some centres undefined)
inactive: Potency [14] | Potency [5] | Potency [6] | Potency [7] | Potency [8] | Potency [15] | Potency [9] | outcome [10] | Potency [11] | Potency [16] | outcome [18]

CC=C1CN(C=O)[C@H]2C[C@@H]1[C@@H](C(=O)OC)[C@@]13CCOC21Nc1ccccc13 (some centres undefined)
inactive: Potency [14] | Potency [5] | Potency [6] | Potency [7] | Potency [8] | Potency [15] | Potency [9] | outcome [10] | Potency [11] | Potency [16] | Potency [13] | outcome [18]

CNCCc1c[nH]c2ccccc12
inactive: outcome [19] | activity change, negative = inhibition [20] -6.51% | Potency [5] | Potency [7] | Potency [8] | Potency [15] | Potency [9] | outcome [10] | Potency [11] | Potency [12] | Potency [16] | Potency [13] | Potency [17] | outcome [18]

c1ccc2c3c([nH]c2c1)CNCC3
inactive: outcome [19] | activity change, negative = inhibition [20] 11% | Potency [5] | Potency [7] | Potency [8] | Potency [15] | Potency [11] | Potency [12] | Potency [16] | Potency [13] | outcome [18]
active: Potency [14] 26.6 µM

CC[C@@H]1CN2CC[C@@]3(O)C(=Nc4cccc(OC)c43)[C@@H]2C[C@@H]1/C(=C\OC)C(=O)OC
active: Potency [12] 14.9 µM
inactive: Potency [7] | Potency [8] | Potency [15] | Potency [9] | outcome [10] | Potency [11] | Potency [16] | Potency [13] | outcome [18]
